From publication PMC5540273 (PLoS ONE, 2017)

What was measured:
Settings in all cases: concentration: 1 μM, replicates: in singlicate; n = 1
ACVR1 = tested on: ACVR1
ACVR2A = tested on: ACVR2A
ACVR2B = tested on: ACVR2B
ACVRL1 = tested on: ACVRL1
ADCK3 = tested on: T1, ADCK3
T1 construct: gene CABC1

ADCK4 = tested on: ADCK4
AKT1 = tested on: AKT1
AKT2 = tested on: AKT2
AKT3 = tested on: AKT3
ALK = tested on: ALK
AMPK-alpha1 = tested on: T2, AMPK-alpha1
T2 construct: gene PRKAA1

AMPK-alpha2 = tested on: T3, AMPK-alpha2
T3 construct: gene PRKAA2

ANKK1 = tested on: ANKK1
ARK5 = tested on: T4, ARK5
T4 construct: gene NUAK1

ASK1 = tested on: T5, ASK1
T5 construct: gene MAP3K5

ASK2 = tested on: T6, ASK2
T6 construct: gene MAP3K6

AURKA = tested on: AURKA
AURKB = tested on: AURKB
AURKC = tested on: AURKC
AXL = tested on: AXL
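Further: KINOMEscan kinase panel screen.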

| Structure (SMILES) | %Inh (ACVR1) [%] | %Inh (ACVR2A) [%] | %Inh (ACVR2B) [%] | %Inh (ACVRL1) [%] | %Inh (ADCK3) [%] | %Inh (ADCK4) [%] | %Inh (AKT1) [%] | %Inh (AKT2) [%] | %Inh (AKT3) [%] | %Inh (ALK) [%] | %Inh (AMPK-alpha1) [%] | %Inh (AMPK-alpha2) [%] | %Inh (ANKK1) [%] | %Inh (ARK5) [%] | %Inh (ASK1) [%] | %Inh (ASK2) [%] | %Inh (AURKA) [%] | %Inh (AURKB) [%] | %Inh (AURKC) [%] | %Inh (AXL) [%] |
| --- | --- | --- | --- | --- | --- | --- | --- | --- | --- | --- | --- | --- | --- | --- | --- | --- | --- | --- | --- | --- |
| CN1c2ccc(-c3ccc(C(N)=O)cc3)cc2-c2[nH]ncc2S1(=O)=O | 0 | 8 | 16 | 16 | 0 | 3 | 3 | 0 | 0 | 30 | 0 | 0 | 0 | 0 | 0 | 0 | 0 | 21 | 0 | 5 |
| CCc1ccc(-c2ccc3c(c2)-c2n[nH]cc2S(=O)(=O)N3C)cc1 | 0 | 13 | 22 | 0 | 9 | 0 | 3 | 0 | 0 | 0 | 0 | 1 | 0 | 13 | 6 | 0 | 0 | 0 | 11 | 51 |
| CC(=O)c1cccc(NC(=O)NC2CCN(c3ccnc(Nc4ccc(F)cc4)n3)C2)c1 (centres unmarked) [GSK1379710] | 0 | 10 | 13 | 0 | 25 | 41 | 0 | 2 | 0 | 25 | 0 | 0 | 19 | 31 | 20 | 0 | 12 | 0 | 21 | 5 |
| Cn1cnc2c(N)ncnc21 [SKF-97623] | 0 | 0 | 0 | 0 | 0 | 17 | 0 | 0 | 0 | 28 | 5 | 0 | 0 | 0 | 0 | 0 | 5 | 0 | 0 | 10 |
| COc1nccc(-c2c(-c3ccc(F)cc3)ncn2CCCN2CCOCC2)n1 [SB-282852] | 0 | 0 | 0 | 0 | 0 | 18 | 0 | 3 | 3 | 25 | 77 | 0 | 0 | 0 | 0 | 0 | 23 | 42 | 0 | 0 |
| COc1cccc(NC(=O)Nc2ccc(C)c(-c3ccc(C(=O)Nc4ccncc4)cc3)c2)c1 [GSK1398474] | 0 | 0 | 12 | 0 | 30 | 12 | 0 | 16 | 0 | 23 | 0 | 13 | 10 | 20 | 2 | 0 | 14 | 0 | 40 | 25 |
| Fc1ccc(-c2nc3n(c2-c2ccncc2)CCS3)cc1 [GI98581] | 0 | 0 | 20 | 0 | 13 | 23 | 0 | 13 | 9 | 28 | 14 | 0 | 0 | 0 | 5 | 13 | 0 | 0 | 43 | 6 |
| COC(=O)C(Cc1ccccc1)NC(=O)NC1CCN(c2ccnc(Nc3ccc(F)cc3)n2)C1 (centres unmarked) [GSK1379714] | 6 | 0 | 6 | 0 | 21 | 36 | 0 | 0 | 0 | 0 | 7 | 0 | 0 | 0 | 5 | 0 | 43 | 11 | 35 | 3 |
| Cc1ccc(NC(=O)Nc2ccc(Cl)cc2)cc1-c1ccc(C(=O)Nc2ccncc2)cc1 [GSK1398472] | 15 | 0 | 0 | 0 | 22 | 23 | 0 | 0 | 0 | 46 | 3 | 3 | 12 | 1 | 11 | 0 | 0 | 28 | 10 | 11 |
| O=C1NC(=O)C(c2ccc(Cl)cc2)=C1Nc1ccc(O)cc1 [SB-340867] | 11 | 0 | 0 | 0 | 0 | 0 | 1 | 0 | 0 | 0 | 0 | 0 | 0 | 0 | 0 | 0 | 0 | 9 | 0 | 18 |
| O=C(Nc1n[nH]c2nc(-c3cccs3)c(Br)cc12)C1CC1 [SB-735297] | 27 | 0 | 0 | 0 | 0 | 0 | 0 | 0 | 0 | 0 | 0 | 8 | 9 | 0 | 2 | 13 | 0 | 31 | 6 | 28 |
| CNc1nc(-c2ccc3c(N)n[nH]c3c2)cc(N2C[C@@H](C(=O)NC3CCCCC3)OC[C@H]2C)n1 [GSK2375584] | 18 | 0 | 35 | 0 | 24 | 18 | 0 | 22 | 0 | 0 | 6 | 0 | 8 | 23 | 12 | 0 | 9 | 16 | 12 | 0 |
| COc1ccc(CSc2nnc(-c3ccc4c(c3)CCO4)o2)cc1 | 0 | 0 | 0 | 0 | 0 | 0 | 0 | 0 | 0 | 0 | 0 | 0 | 0 | 33 | 0 | 0 | 0 | 0 | 0 | 0 |
| Cc1c(Cn2c(C)c(C)n3c(=O)cc(N4CCOCC4)nc23)cccc1C(F)(F)F [GSK2328680] | 0 | 0 | 0 | 0 | 2 | 14 | 0 | 0 | 0 | 3 | 0 | 2 | 0 | 0 | 2 | 0 | 0 | 0 | 0 | 0 |
| Cl.Cl.Cl.N#Cc1ccc(CCNc2nccc(-c3cccc(CN4CCNCC4)c3)n2)cc1 [GSK2137462] | 11 | 0 | 0 | 0 | 23 | 22 | 0 | 5 | 5 | 15 | 25 | 14 | 15 | 17 | 20 | 4 | 20 | 0 | 15 | 44 |
| Cc1cnc(N)c(/C=C/c2cncc(C(=O)NCCc3ccc(Cl)cc3Cl)c2)c1.Cl [GSK190937] | 0 | 0 | 0 | 0 | 25 | 13 | 0 | 0 | 0 | 0 | 3 | 18 | 3 | 1 | 2 | 0 | 1 | – | 12 | 5 |

| Structure (SMILES) | %Inh (ACVR1) [%] | %Inh (ACVR2A) [%] | %Inh (ACVR2B) [%] | %Inh (ACVRL1) [%] | %Inh (ADCK3) [%] | %Inh (ADCK4) [%] | %Inh (AKT1) [%] | %Inh (AKT2) [%] | %Inh (AKT3) [%] | %Inh (ALK) [%] | %Inh (AMPK-alpha1) [%] | %Inh (AMPK-alpha2) [%] | %Inh (ANKK1) [%] | %Inh (ARK5) [%] | %Inh (ASK1) [%] | %Inh (ASK2) [%] | %Inh (AURKA) [%] | %Inh (AURKB) [%] | %Inh (AURKC) [%] | %Inh (AXL) [%] |
| --- | --- | --- | --- | --- | --- | --- | --- | --- | --- | --- | --- | --- | --- | --- | --- | --- | --- | --- | --- | --- |
| CC(C)c1cc(-c2ccc3c(N)n[nH]c3c2)nc(N)n1 [GSK2250882] | 0 | 0 | 0 | 0 | 13 | 37 | 0 | 17 | 0 | 0 | 0 | 0 | 8 | 0 | 0 | 7 | – | 18 | 56 | 0 |
| COC(=O)c1cccc(NC(=O)NC2CCN(c3ccnc(Nc4ccc(F)cc4)n3)C2)c1 (centres unmarked) [GSK1379725] | 0 | 0 | 0 | 0 | 4 | 23 | 0 | 0 | 0 | 17 | 0 | 0 | 0 | 0 | 0 | 1 | 0 | 39 | 34 | 6 |
| Cc1nccc(-c2c(-c3ccc(F)cc3)ncn2CCCN2CCOCC2)n1.Cl [SB-282975] | 5 | 53 | 7 | 19 | 37 | 0 | 28 | 0 | 0 | 9 | 0 | 0 | 33 | 0 | 7 | 20 | 8 | 14 | 34 | 0 |
| O=C1NC(=O)C(c2ccc(Cl)cc2)=C1Nc1cccc(Cl)c1 [SB-317651] | 0 | 0 | 0 | 16 | 17 | 0 | 0 | 5 | 0 | 0 | 0 | 0 | 0 | 0 | 3 | 0 | 0 | 35 | 0 | 20 |
| CCCCc1nn2ncccc2c1-c1ccnc(NC2CC2)n1 [GW684374] | 2 | 0 | 0 | 0 | 61 | 38 | 0 | 0 | 0 | 17 | 0 | 0 | 8 | 12 | 0 | 0 | 30 | 12 | 38 | 0 |
| CCn1c(-c2ccccc2)nc2cnccc21 [SB-733416] | 23 | 20 | 15 | 10 | 8 | 0 | 0 | 14 | 0 | 36 | 0 | 0 | 0 | 8 | 28 | 17 | 0 | 0 | 30 | 10 |
| COc1ccc(CSc2nnc(-c3ccc4nccn4c3)o2)cc1C(F)(F)F | 0 | 7 | 15 | 21 | 6 | 6 | 13 | 4 | 44 | 29 | 3 | 9 | 0 | 9 | 0 | 44 | 0 | 22 | 15 | 20 |
| CC(C)c1ccc(O)cc1Nc1ccnc2ccc(C(F)(F)F)cc12 [GW482059] | 0 | 43 | 0 | 19 | 0 | 2 | 0 | 0 | 0 | 15 | 20 | 13 | 0 | 0 | 1 | 0 | 0 | 0 | 0 | 14 |
| COC(=O)C(NC(=O)NC1CCN(c2ccnc(Nc3ccc(F)cc3)n2)C1)c1ccccc1 (centres unmarked) [GSK1379712] | 4 | 0 | 11 | 0 | 0 | 22 | 0 | 0 | 0 | 19 | 0 | 12 | 10 | 8 | 20 | 2 | 5 | 0 | 32 | 0 |
| CC[C@@H]1CO[C@H](C(=O)Nc2ccccc2)CN1c1cc(-c2ccc3c(N)n[nH]c3c2)nc(NC)n1 [GSK2376236] | 0 | 0 | 0 | 0 | 27 | 12 | 0 | 15 | 0 | 0 | 0 | 1 | 0 | 14 | 4 | 0 | – | 0 | 48 | 0 |
| Cn1cncc1-c1cc2c(Nc3ccc(OCc4ccccc4)cc3)ncnc2cn1 [GW281179] | 5 | 0 | 18 | 0 | 7 | 24 | 0 | 5 | 0 | 23 | 0 | 0 | 0 | 13 | 9 | 0 | 0 | 25 | 5 | 0 |
| Cc1c(Cn2c3ccccc3n3c(=O)cc(N4CCOCC4)nc23)cccc1C(F)(F)F [GSK2306394] | 10 | 6 | 0 | 9 | 0 | 0 | 0 | 19 | 0 | 2 | 0 | 0 | 0 | 8 | 0 | 8 | 0 | 9 | 14 | 5 |
| c1ccc(-c2ccnc3[nH]ccc23)cc1 [SB-693578] | 0 | 0 | 0 | 0 | 6 | 40 | 0 | 6 | 0 | 33 | 0 | 0 | 0 | 20 | 2 | 19 | 17 | 41 | 0 | 0 |
| Cc1ccc(-c2nc(Nc3ccncc3)c3ccccc3n2)s1 [GSK189015] | 34 | 17 | 11 | 29 | 21 | 4 | 55 | 19 | 3 | 26 | 0 | 20 | 65 | 17 | 1 | 11 | 0 | 0 | 24 | 20 |
| COc1cccc(CNC(=O)NC2CCN(c3ccnc(Nc4ccc(F)cc4)n3)C2)c1 (centres unmarked) [GSK1379723] | 10 | 0 | 0 | 0 | 10 | 35 | 0 | 12 | 0 | 43 | 0 | 12 | 0 | 24 | 0 | 9 | 11 | 37 | 49 | 6 |
